Measured values: PubChem BioAssay AID1159580 (chemical genetic matrix, 2015)
Several values for one entry are separate records, joined by “and”; a condition that tells them apart may be missing. Equal entries are not always repeated. The whole screen tested about 5,500 compounds, of which about 2,000 (36%) were called active. Roughly 18% stayed inconclusive and do not appear here. Rule as the data show it: active = normalized growth mostly below about 0.91 (no sharp cut-off); inconclusive = no clear call, values can overlap the other calls; inactive = mostly above about 0.92. The list shows a part of the results.

Test: chemical genetic growth profiling, strain panel (AID 1159580);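 also: tested at 20 µM; growth read once vehicle control cultures reached saturation at 30 °C; 1 = growth at the plate median or of vehicle wells; lower values mean less growth of the strain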
Conditions: growth OD

Measured: normalized growth

CN1CCN(C2=Nc3ccccc3Oc3ccc(Cl)cc32)CC1
inactive: S. cerevisiae deletion strains, locus YJR075W, strain HOC1, stronger effect = lower value 0.996 | S. cerevisiae deletion strains, locus YKL009W, strain mrt4, stronger effect = lower value 0.98 | S. cerevisiae deletion strains, locus YKL068W, stronger effect = lower value 0.992 | S. cerevisiae deletion strains, locus YKL085W, strain MDH1 (second series), stronger effect = lower value 1.02 | S. cerevisiae deletion strains, locus YKL085W, strain MDH1, stronger effect = lower value 1.02 | S. cerevisiae deletion strains, locus YKL160W, strain elf1, stronger effect = lower value 0.958 | S. cerevisiae deletion strains, locus YKL190W, strain CNB1, stronger effect = lower value 1 | S. cerevisiae deletion strains, locus YKR001C, strain vps1, stronger effect = lower value 0.998 | S. cerevisiae deletion strains, locus YKR026C, strain gcn3, stronger effect = lower value 0.983 | S. cerevisiae deletion strains, locus YKR091W, strain srl3, stronger effect = lower value 0.975 | S. cerevisiae deletion strains, locus YLL001W, strain dnm1, stronger effect = lower value 1 | S. cerevisiae deletion strains, locus YLL026W, stronger effect = lower value 0.972 | S. cerevisiae deletion strains, locus YLL041C, strain sdh2, stronger effect = lower value 0.987 | S. cerevisiae deletion strains, locus YLR027C, strain aat2, stronger effect = lower value 0.975 | S. cerevisiae deletion strains, locus YLR039C, strain RIC1, stronger effect = lower value 1.13 | S. cerevisiae deletion strains, locus YLR058C, strain SHM2, stronger effect = lower value 0.986 | S. cerevisiae deletion strains, locus YLR102C, strain apc9, stronger effect = lower value 0.994 | S. cerevisiae deletion strains, locus YLR113W, strain HOG1, stronger effect = lower value 1.03 | S. cerevisiae deletion strains, locus YLR221C, strain rsa3, stronger effect = lower value 1.01 | S. cerevisiae deletion strains, locus YLR258W, strain gsy2, stronger effect = lower value 0.975 | S. cerevisiae deletion strains, locus YLR262C, strain YPT6 (second series), stronger effect = lower value 0.992 | S. cerevisiae deletion strains, locus YLR262C, strain YPT6, stronger effect = lower value 1.13 | S. cerevisiae deletion strains, locus YLR268W, strain sec22, stronger effect = lower value 0.995 | S. cerevisiae deletion strains, locus YLR320W, strain mms22, stronger effect = lower value 1.04 | S. cerevisiae deletion strains, locus YLR330W, strain CHS5, stronger effect = lower value 0.997 | S. cerevisiae deletion strains, locus YLR342W, strain FKS1 (second series), stronger effect = lower value 0.948 | S. cerevisiae deletion strains, locus YLR342W, strain FKS1, stronger effect = lower value 0.994 | S. cerevisiae deletion strains, locus YLR357W, strain rsc2, stronger effect = lower value 0.964 | S. cerevisiae deletion strains, locus YLR370C, strain arc18, stronger effect = lower value 0.967 | S. cerevisiae deletion strains, locus YLR371W, strain rom2, stronger effect = lower value 0.995 | S. cerevisiae deletion strains, locus YLR384C, strain iki3, stronger effect = lower value 1 | S. cerevisiae deletion strains, locus YLR418C, strain cdc73, stronger effect = lower value 0.988 | S. cerevisiae deletion strains, locus YML016C, strain PPZ1, stronger effect = lower value 0.981 | S. cerevisiae deletion strains, locus YML032C, strain rad52, stronger effect = lower value 0.989 | S. cerevisiae deletion strains, locus YML120C, strain ndi1, stronger effect = lower value 1.01 | S. cerevisiae deletion strains, locus YML124C, strain tub3, stronger effect = lower value 0.992 | S. cerevisiae deletion strains, locus YMR058W, strain fet3, stronger effect = lower value 0.957 | S. cerevisiae deletion strains, locus YMR078C, strain ctf18, stronger effect = lower value 0.979 | S. cerevisiae deletion strains, locus YMR125W, strain sto1, stronger effect = lower value 0.942 | S. cerevisiae deletion strains, locus YMR129W, stronger effect = lower value 0.964 | S. cerevisiae deletion strains, locus YMR205C, strain PFK2, stronger effect = lower value 0.995 | S. cerevisiae deletion strains, locus YMR223W, strain ubp8, stronger effect = lower value 0.976 | S. cerevisiae deletion strains, locus YMR231W, strain pep5, stronger effect = lower value 0.982 | S. cerevisiae deletion strains, locus YMR263W, strain SAP30, stronger effect = lower value 0.994 | S. cerevisiae deletion strains, locus YMR307W, strain GAS1, stronger effect = lower value 0.971 and 1.01 | S. cerevisiae deletion strains, locus YNL067W, strain RPL9B, stronger effect = lower value 1.01 | S. cerevisiae deletion strains, locus YNL071W, strain lat1, stronger effect = lower value 1 | S. cerevisiae deletion strains, locus YNL128W, strain TEP1, stronger effect = lower value 0.997 and 1.01 | S. cerevisiae deletion strains, locus YNL153C, strain GIM3, stronger effect = lower value 0.995 and 1 | S. cerevisiae deletion strains, locus YNL175C, strain NOP13, stronger effect = lower value 0.959 | S. cerevisiae deletion strains, locus YNL183C, strain NPR1, stronger effect = lower value 0.951 | S. cerevisiae deletion strains, locus YNL197C, strain WHI3, stronger effect = lower value 0.991 | S. cerevisiae deletion strains, locus YNL209W, strain ssb2, stronger effect = lower value 0.968 | S. cerevisiae deletion strains, locus YNL224C, strain SQS1, stronger effect = lower value 1 | S. cerevisiae deletion strains, locus YNL233W, strain BNI4, stronger effect = lower value 0.997 | S. cerevisiae deletion strains, locus YNL248C, strain rpa49, stronger effect = lower value 0.959 | S. cerevisiae deletion strains, locus YNL250W, strain rad50, stronger effect = lower value 0.973 | S. cerevisiae deletion strains, locus YNL271C, strain bni1, stronger effect = lower value 0.988 | S. cerevisiae deletion strains, locus YNL298W, strain CLA4, stronger effect = lower value 1.01 | S. cerevisiae deletion strains, locus YNL307C, strain MCK1, stronger effect = lower value 0.986 | S. cerevisiae deletion strains, locus YNL322C, strain KRE1 (second series), stronger effect = lower value 0.958 | S. cerevisiae deletion strains, locus YNL322C, strain KRE1, stronger effect = lower value 0.992 | S. cerevisiae deletion strains, locus YNR049C, strain mso1, stronger effect = lower value 0.968 | S. cerevisiae deletion strains, locus YNR052C, strain pop2, stronger effect = lower value 0.987 | S. cerevisiae deletion strains, locus YOL006C, strain TOP1, stronger effect = lower value 0.951 | S. cerevisiae deletion strains, locus YOL012C, strain htz1 1.28 | S. cerevisiae deletion strains, locus YOL147C, strain pex11, stronger effect = lower value 0.999 | S. cerevisiae deletion strains, locus YOR001W, strain rrp6, stronger effect = lower value 0.995 | S. cerevisiae deletion strains, locus YOR061W, strain CKA2, stronger effect = lower value 0.991 | S. cerevisiae deletion strains, locus YOR069W, strain VPS5, stronger effect = lower value 0.97 | S. cerevisiae deletion strains, locus YOR070C, strain gyp1, stronger effect = lower value 0.982 | S. cerevisiae deletion strains, locus YOR080W, strain dia2, stronger effect = lower value 0.969 | S. cerevisiae deletion strains, locus YOR083W, strain WHI5 (second series), stronger effect = lower value 1.01 | S. cerevisiae deletion strains, locus YOR083W, strain WHI5, stronger effect = lower value 0.945 | S. cerevisiae deletion strains, locus YOR106W, strain vam3, stronger effect = lower value 0.959 | S. cerevisiae deletion strains, locus YOR136W, strain idh2, stronger effect = lower value 0.994 | S. cerevisiae deletion strains, locus YOR144C, strain elg1, stronger effect = lower value 0.996 | S. cerevisiae deletion strains, locus YOR184W, strain ser1, stronger effect = lower value 0.982 | S. cerevisiae deletion strains, locus YOR231W, strain MKK1, stronger effect = lower value 1.06 | S. cerevisiae deletion strains, locus YOR265W, strain rbl2, stronger effect = lower value 0.99 | S. cerevisiae deletion strains, locus YOR270C, strain vph1, stronger effect = lower value 0.976 | S. cerevisiae deletion strains, locus YOR290C, strain snf2, stronger effect = lower value 0.941 | S. cerevisiae deletion strains, locus YOR316C, strain cot1, stronger effect = lower value 0.987 | S. cerevisiae deletion strains, locus YPL051W, strain arl3, stronger effect = lower value 0.981 | S. cerevisiae deletion strains, locus YPL055C, strain LGE1, stronger effect = lower value 1.02 | S. cerevisiae deletion strains, locus YPL078C, strain atp4, stronger effect = lower value 0.999 | S. cerevisiae deletion strains, locus YPL106C, strain sse1, stronger effect = lower value 0.946 | S. cerevisiae deletion strains, locus YPL240C, strain hsp82, stronger effect = lower value 0.987 | S. cerevisiae deletion strains, locus YPL241C, strain CIN2, stronger effect = lower value 0.995 and 0.994 | S. cerevisiae deletion strains, locus YPL256C, strain CLN2, stronger effect = lower value 1.06 | S. cerevisiae deletion strains, locus YPR119W, strain clb2, stronger effect = lower value 0.994 | S. cerevisiae deletion strains, locus YPR141C, strain kar3, stronger effect = lower value 0.987 | S. cerevisiae deletion strains, locus YPR163C, strain tif3, stronger effect = lower value 0.994 | S. cerevisiae deletion strains, locus YPR167C, strain met16, stronger effect = lower value 0.993 | S. cerevisiae deletion strains, strain wtn01, stronger effect = lower value 0.992 | S. cerevisiae strains, strain wild type, stronger effect = lower value 0.999
